Screening data deposited in PubChem by National Center for Advancing Translational Sciences (NCATS).
Compounds with a hit are over-represented: about 7.4% of the library has one in this group of screens.
NIH3T3 tox: Cytotoxic Profiling in NIH 3T3 Cell Line of Diverse Libraries Using Quantitative High-Throughput Screening; NIH 3T3 viability, CellTiter-Glo ATP luminescence, 48-72 h; Potency, µM (doses to about 96.7 µM), usual class: inhibitors; 94,000 compounds, 4.3% hits; AID 1345082, 2018; also: nearly all actives have a fitted effect of over 55% in size
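Cytotoxicity was measured by CellTiter-Glo ATP luminescence after 48 or 72 h compound exposure at 37 °C. Mouse NIH 3T3 fibroblasts were seeded at 400 cells/well and dosed by 23 nL pin transfer.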
SNCA expr inhib: Primary qHTS assay for inhibitors of alpha-synuclein gene (SNCA) expression. HEK-293 SNCA-luciferase knock-in, luminescence, 24 h. Potency, µM (doses to about 57.2 µM), actives largely listed as inhibitors. 140,000 compounds, 0.17% hits. AID 1671194, 2021; also: nearly all actives have a fitted effect of over 45% in size
Luciferase inh: Firefly luciferase inhibition profiling of diverse chemical library using quantitative high-throughput screening | Luciferin 4-monooxygenase (Photinus pyralis), P08659 | AID 1347043, 2019 | 76,000 compounds, 2.5% hits | Potency, µM (highest dose often 115 µM), most hits filed as inhibitors | purified P. pyralis luciferase, luminescence, biochemical; also: nearly all actives have a fitted effect of over 65% in size
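Luminescence read by CCD imaging after purified firefly luciferase (10nM final) was added to substrate buffer holding 10uM D-luciferin and 10uM ATP, pH 7.5, pre-dosed with compound.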
HEK cytotox: Cytotoxic Profiling in HEK 293 Cell Line of Diverse Libraries Using Quantitative High-Throughput Screening; 94,000 compounds, 6.6% hits; HEK 293 viability, ATP luminescence (CellTiter-Glo), 48-72 h; Potency, µM (titrated, usually from 115 µM), usual class: inhibitors; also: nearly all actives have a fitted effect of over 60% in size
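Cells seeded first (HEK 293, 250 cells/well), then compound added by pintool. Incubation ran 48 or 72 hr at 37 degree Celsius. CellTiter-Glo was added and luminescence imaged after 10 min at room temperature.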
NPR1 antag: Natriuretic polypeptide receptor (hNpr1) antagonism - Primary qHTS. 76,000 compounds, 1.6% hits. HEK293 hNpr1 GloSensor cGMP, ANP-stimulated luminescence. Potency, µM (series often up to 46.3 µM), most hits filed as inhibitors. AID 1347048, 2019; calls by dose curve; also: nearly all actives have a fitted effect of over 60% in size
Target sequence (P16066 whole entry, looked up): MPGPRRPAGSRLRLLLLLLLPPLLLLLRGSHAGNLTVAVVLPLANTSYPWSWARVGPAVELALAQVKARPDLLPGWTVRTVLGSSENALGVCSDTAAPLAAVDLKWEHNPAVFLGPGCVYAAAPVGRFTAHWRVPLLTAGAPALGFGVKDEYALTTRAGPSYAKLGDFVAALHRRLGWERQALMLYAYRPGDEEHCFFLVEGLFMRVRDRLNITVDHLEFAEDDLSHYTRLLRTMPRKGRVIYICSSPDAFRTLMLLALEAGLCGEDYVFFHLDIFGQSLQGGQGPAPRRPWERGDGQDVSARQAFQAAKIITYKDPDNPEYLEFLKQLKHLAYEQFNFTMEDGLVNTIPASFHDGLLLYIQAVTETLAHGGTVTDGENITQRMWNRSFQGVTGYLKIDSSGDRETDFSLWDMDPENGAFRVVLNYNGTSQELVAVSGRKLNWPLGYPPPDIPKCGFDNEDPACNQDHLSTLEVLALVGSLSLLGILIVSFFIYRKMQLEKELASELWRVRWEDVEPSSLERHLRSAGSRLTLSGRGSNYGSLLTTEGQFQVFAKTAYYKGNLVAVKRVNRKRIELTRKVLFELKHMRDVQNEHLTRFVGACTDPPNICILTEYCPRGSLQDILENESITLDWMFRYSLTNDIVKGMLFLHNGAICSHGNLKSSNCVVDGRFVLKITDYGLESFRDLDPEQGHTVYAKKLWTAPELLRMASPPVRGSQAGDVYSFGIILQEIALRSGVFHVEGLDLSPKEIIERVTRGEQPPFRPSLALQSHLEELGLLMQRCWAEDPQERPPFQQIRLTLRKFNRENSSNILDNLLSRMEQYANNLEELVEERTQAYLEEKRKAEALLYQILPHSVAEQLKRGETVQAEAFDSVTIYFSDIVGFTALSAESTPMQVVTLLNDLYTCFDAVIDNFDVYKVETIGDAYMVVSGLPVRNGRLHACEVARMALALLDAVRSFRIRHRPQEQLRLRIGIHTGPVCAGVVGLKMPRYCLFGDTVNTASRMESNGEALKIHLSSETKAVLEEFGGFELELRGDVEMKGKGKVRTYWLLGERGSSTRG
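Compound pre-incubated 30 min at room temperature on GloSensor-loaded HEK293 cells stably carrying hNpr1 and the pGS-40F cGMP biosensor. Stimulation uses hNppA at 0.1 nM final; luminescence is taken at baseline and 20 min post-agonist.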
SNCA viab count: GF-AFC viability counterscreen for inhibitors of alpha-synuclein gene (SNCA) expression | AID 1671193, 2021 | Potency, µM (series often up to 57.1 µM), hits mostly cytotoxic | HEK-293-SNCA-luc viability, GF-AFC fluorescence, 24 h | 150,000 compounds, 0.12% hits; also: nearly all actives have a fitted effect of over 30% in size
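Cytotoxicity counterscreen: after 24 h compound treatment of genome-edited SNCA-luciferase HEK-293 cells, live-cell protease substrate GF-AFC read by fluorescence after 30 min; activity scaled between DMSO (0%) and medium-only (-100%), curves Hill-fitted.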
Numbers stand for hits; . = inactive; ? = inconclusive; / = no result shown; ! = not confirmed by another sample; [ ] = remark or other dose. Unless noted, calls follow the shape of the dose curve; as a rule, active = well fitted curve in the direction sought with a large enough effect; inconclusive = small, poorly fitted or top-dose-only effect, or another doubt; inactive = no such curve, though single readings can be large; an effect the other way counts as inactive or inconclusive.

SMILES | NIH3T3 tox | SNCA expr inhib | Luciferase inh | HEK cytotox | NPR1 antag | SNCA viab count
O=C(C1CCCC1)N1CCc2nc(-c3ccccc3)nc(-c3ccc(Cl)cc3)c2C1 | ? | . | . | 35µM | . | .
CCn1nc(-c2cccc(-c3ccnn3C)c2)nc1N(C)C | . | . | . | 79µM | . | .
CCOc1ccc(NC(=O)c2ccc(-c3nnc4ccc(NC(=O)C5CC5)cn34)cc2)cc1 | ? | . | . | ? | . | .
Cc1cnc(C(=O)N[C@@H]2CCC[C@@H]2C(=O)NCc2ccccc2)cn1 | . | . | . | . | . | .
Cc1cccc(-c2nc(C)c(CCNC(=O)c3cccs3)s2)c1 | / | . | / | / | / | .
Fc1ccc(-c2cnc([C@@H]3COCCN3Cc3cnc4ccccc4c3)[nH]2)c(F)c1 | ? | . | . | 89µM | . | .
O=C(O)c1ccc([S+](=O)([O-])N2CC(COc3ccccc3)C3(CN(c4ccccc4)C3)C2)cc1 (stereo not given) | 31.6µM | . | . | . | . | .
COc1ccc(NC(=O)O[C@@H]2CC[C@]3(C)C(CC[C@@H](O)[C@H]3CC(=O)NCc3ccccc3)[C@]2(C)CO)cc1 (stereo not given in full) | . | . | . | ? | . | .
COc1ccc(Cn2c(C3CCN(C(=O)Cc4cccc(OC)c4)CC3)n[nH]c2=O)cc1 | . | . | . | . | . | .
COc1ccc(-c2cn3c(n2)CO[C@@H](CNCc2ccccc2OC)C3)cc1 | ? | . | ? | ? | . | .
Fc1ccc(C2Cn3cnc(-c4nc(-c5ccc6c(c5)OCO6)no4)c3CO2)cc1 (stereo not given) | 25.1µM | . | ? | ? | . | .
COC(=O)[C@@H]1Cc2c([nH]c3ccccc23)[C@H]2C[C@H](NCc3cccs3)C[C@@H](c3ccc(F)cc3)N21 | 22.4µM | . | . | 28.2µM | . | .
Cc1ncc(CN2CCCC2C(=O)Nc2ccc(-c3cccc(F)c3)cc2)[nH]1 (stereo not given) | ? | . | . | ? | . | .
CCCN(CC1CCOC1)C(=O)NC(C)C (stereo not given) | . | . | . | . | . | .
O=C(Nc1ccc(N2CCC(NC3Cc4ccccc4C3)CC2)cc1)C1CCCC1 | . | . | . | . | . | .
Cc1onc(-c2ccccc2)c1C(=O)N(C)C1CCCN(C2Cc3ccccc3C2)C1 (stereo not given) | . | . | . | ? | . | .
COc1cccc(CNC(=O)c2c[nH]c3ncccc23)c1 | ? | . | 39.8µM | . | . | .
COCc1cc(=O)n(CC(=O)Nc2cccc(OC)c2)c(N2CCOCC2)n1 | . | . | . | . | . | .
Cc1cccc(OCC(=O)Nc2ccc3nc(SCc4ccccc4)sc3c2)c1 | / | ? | / | / | / | .
Cc1ccccc1CNC(=O)[C@@H]1OCCN(C2CC2)[C@H]1c1ccccc1 | . | . | / | . | / | .
COCCNC(=O)c1cn2cc(-c3ccc(C)cc3)sc2n1 | ? | . | / | 100µM | / | .
Cc1cccc(OCC(=O)c2ccc3c(c2)N(C(C)C(=O)N2CCCC2)C(=O)CO3)c1C (stereo not given) | . | . | ? | 44.7µM | . | .
Cc1ncccc1C(=O)N1CCCn2ccnc2C1c1ccccc1 (stereo not given) | . | . | . | . | . | .
COCCN(C)C[C@@H]1CN(C(=O)CC(F)(F)F)C[C@@H]1CO | . | . | . | . | . | .
CC(C)C(=O)N1CCC2(CC1)OC(=O)N(Cc1ccccc1)C2(C)c1ccccc1 (stereo not given) | 10µM | . | . | ? | . | .
SMILES | NIH3T3 tox | SNCA expr inhib | Luciferase inh | HEK cytotox | NPR1 antag | SNCA viab count
Cn1cccc1C(=O)N1CCC(n2cc(-c3nc(-c4ccccc4)no3)nn2)CC1 | ? | . | ? | ? | . | .
COc1cccc(-c2cc3c(=O)n(CCNC(=O)Cc4ccc(F)cc4)ccn3n2)c1 | . | . | 7.94µM | . | ? | .
CN1C(=O)C(CC(=O)NCCc2c[nH]c3ccccc23)=C2CCCCC21 (stereo not given) | . | . | . | . | . | .
Cc1noc(C)c1-c1cc2c(cc(C)n2C)c(NC2CCN(C)CC2)n1 | ? | . | . | ? | . | .
Cc1ccc(Nc2ccnc(N3CCC(C(=O)N4CCN(C)CC4)CC3)n2)cc1 | ? | . | / | ? | / | .[12.5 µM]
CC1=C[C@@H](CNS(=O)(=O)c2ccc(Cl)cc2)[C@H](C(C)C)C[C@H]1CC(=O)N1CCOCC1 | 32µM | ? | . | ? | ? | ?
COc1ccccc1-c1nc(N2CCOCC2)cc2c1CN(Cc1cnn(C)c1)C2=O | 25µM | . | . | . | . | .
Cc1noc(C)c1-c1cc2cc(CN(C)C)oc2c(NCCOc2ccccc2)n1 | 79.4µM | . | . | ? | . | ?
CC1=C(CO)C(=O)O[C@@H]([C@@H](C)[C@H]2CC[C@H]3[C@@H]4C[C@H]5O[C@]56[C@@H](O)C=CC(=O)[C@]6(C)[C@H]4CC[C@]23C)C1 | / | / | / | / | / | 10µM
O=C(NC1CCCN(c2cc(-c3ccc(F)cc3)[nH]n2)C1)c1cccc(Cl)c1 (stereo not given) | 18µM | . | . | 35µM | . | ?
Cc1ccc(Nc2ccnc(N3CCC(N[S+](=O)([O-])c4cccs4)CC3)n2)cc1 | 35µM | . | / | 22µM | / | .
O=C(O)C[C@@H]1CCN(C(=O)c2ccc(F)cc2)C[C@@H]1CCN1CCCCC1 | . | . | . | . | . | .
O=c1n(-c2ccc([N+](=O)[O-])cc2)nc2n1CCN(Cc1ccc(OC(F)(F)F)cc1)C2 | ? | . | . | 35.5µM | 17.8µM | .
COc1ccc(CN2CC3(CCN(S(=O)(=O)c4c(C)nn(C)c4C)CC3)C2=O)cc1 | . | . | . | . | . | .
Cc1ccccc1C(=O)N1CCCC1C(=O)N1CCC(c2ccccc2)CC1 (stereo not given) | . | . | / | . | / | .
COc1cc(C(=O)NCC(c2cccnc2)N2CCc3ccccc3C2)cc(OC)c1OC (stereo not given) | / | . | / | / | / | .
CNC(=O)CCn1ncc2cc(OCc3ccccc3-c3cc(F)ccc3OC)ccc21 | ? | ? | 39.8µM | 79.4µM | . | ?
O=C(NCc1cccnc1)c1ccc(N2CC3CC(C2)[C@H]2CCCC(=O)N2C3)nc1 (stereo not given in full) | 5.01µM | . | . | . | . | .
